Experimental data published in PubChem BioAssay (NCI).
This is part of a sample that, as a whole, favours compounds with a hit. Of some 79,000 tested, about 15% had one in any assay. Calls of active or inactive are those of the source. No stated cut-off is given here; in the data, active means growth inhibition above about 70%; inactive means the rest.

Key:
[1] = NCI Yeast Anticancer Drug Screen. Data for the rad52 strain (AID 147);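 further: 0% = growth of vehicle-treated control cultures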; conditions: S. cerevisiae rad52 mutant growth inhibition, active compounds read high
How it was run: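 Yeast strain carrying a DNA damage repair alteration was exposed to test compounds. Growth inhibition was measured relative to vehicle-treated controls.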

[2] = NCI Yeast Anticancer Drug Screen. Data for the rad50EPP+ strain (AID 151);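 further: 0% = growth of vehicle-treated control cultures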; conditions: S. cerevisiae rad50 mutant strain, active compounds read high
How it was run: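 Yeast strain carrying rad50 alteration (rad50EPP+) exposed to compounds; growth inhibition measured relative to vehicle-treated controls.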

[3] = NCI Yeast Anticancer Drug Screen. Data for the mgt1 strain (AID 153); conditions: S. cerevisiae mgt1 mutant growth inhibition, active compounds read high
How it was run: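 Yeast mgt1 strain (DNA repair/cell-cycle alteration panel) exposed to compounds; growth inhibition measured relative to vehicle-treated controls.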

[4] = NCI Yeast Anticancer Drug Screen. Data for the rad50 strain (AID 155);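 further: 0% = growth of vehicle-only cultures of the same strain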; conditions: S. cerevisiae rad50 strain growth inhibition, active compounds read high
How it was run: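 Growth of the mutant yeast was measured after compound exposure and referenced to vehicle-treated cultures.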

[5] = NCI Yeast Anticancer Drug Screen. Data for the mec2-1 strain (AID 157); conditions: S. cerevisiae mec2-1 strain, active compounds read high
How it was run: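 mec2-1 yeast strain, carrying an alteration in DNA damage repair or cell cycle control, was exposed to compounds; growth inhibition was measured relative to vehicle-treated controls.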

[6] = NCI Yeast Anticancer Drug Screen. Data for the rad14 strain (AID 159);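 further: 0% = growth of vehicle-treated control cultures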; conditions: S. cerevisiae rad14 strain growth inhibition, active compounds read high
How it was run: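 Here, inhibition of yeast growth was measured after compound exposure, using a strain with a genetic defect in DNA damage repair and vehicle-treated cultures as the reference.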

[7] = NCI Yeast Anticancer Drug Screen. Data for the sgs1 mgt1 strain (AID 161);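 further: 0% = growth of cultures given vehicle only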; conditions: S. cerevisiae sgs1 mgt1 strain, active compounds read high
How it was run: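 Percent growth inhibition was derived by comparing compound-exposed mutant yeast with vehicle-exposed cultures. The strain carries alterations in DNA damage repair.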

[8] = NCI Yeast Anticancer Drug Screen. Data for the CLN2oe strain (AID 163);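 further: 0% = growth of vehicle-only control cultures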; conditions: S. cerevisiae CLN2oe strain, active compounds read high
How it was run: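 Yeast cells carrying a defined cell-cycle control alteration were exposed to test compounds. Growth inhibition was scored against vehicle-treated control cultures.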

[9] = NCI Yeast Anticancer Drug Screen. Data for the cln2 rad14 strain (AID 165);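 further: 0% = growth equal to vehicle treated cultures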; conditions: S. cerevisiae cln2 rad14 strain, active compounds read high
How it was run: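 Yeast carrying cln2 and rad14 alterations (cell cycle control and DNA damage repair) were exposed to compounds. Growth inhibition was measured against vehicle-treated controls.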

[10] = NCI Yeast Anticancer Drug Screen. Data for the bub3 strain (AID 167); conditions: S. cerevisiae bub3 mutant strain, active compounds read high
How it was run: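 Whole-cell yeast assay. The mutant strain was incubated with compounds, and growth inhibition was determined by comparison with vehicle-treated cells.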

[11] = NCI Yeast Anticancer Drug Screen. Data for the wt2 strain (AID 169);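 further: 0% = growth of vehicle-treated yeast cultures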; conditions: S. cerevisiae wt2 strain growth inhibition, active compounds read high
How it was run: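 Yeast cells were exposed to test compounds, and growth inhibition was measured relative to vehicle-treated controls.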

[12] = NCI Yeast Anticancer Drug Screen. Data for the mlh1 strain (AID 171);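 further: 0% = growth of vehicle-treated control cultures of the same strain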; conditions: S. cerevisiae mlh1 strain growth inhibition, active compounds read high
How it was run: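 Yeast carrying a defined genetic alteration in DNA damage repair or cell cycle control were exposed to test compounds. Growth inhibition was measured relative to vehicle-treated controls.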

[13] = NCI Yeast Anticancer Drug Screen. Data for the sgs1 strain (AID 173);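 further: 0% = growth of vehicle-only control cultures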; conditions: S. cerevisiae sgs1 mutant, active compounds read high
How it was run: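 Yeast mutant strains carrying defined defects in DNA damage repair or cell cycle control were exposed to test compounds. Growth inhibition was scored against vehicle-treated controls.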

[14] = NCI Yeast Anticancer Drug Screen. Data for the mlh1 rad18 strain (AID 175); conditions: S. cerevisiae mlh1 rad18 strain growth inhibition, active compounds read high
How it was run: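 Growth inhibition of the yeast strain was measured after compound exposure and expressed relative to vehicle-treated controls. The strain carries defined defects in DNA damage repair.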

[15] = NCI Yeast Anticancer Drug Screen. Data for the rad18 strain (AID 177); conditions: S. cerevisiae rad18 mutant growth inhibition, active compounds read high
How it was run: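 Yeast carrying a defined DNA damage repair alteration were exposed to compounds. Growth inhibition was expressed relative to vehicle-treated controls.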

[16] = at 5.0 µM (retest, dose inferred, filed as 0.5)
[17] = at 50.0 µM (retest, dose inferred, filed as 5.0)

Measured: growth inhibition

Nc1nc2ccc(NCc3ccc(C(=O)NC(CCC(=O)O)C(=O)O)cc3)cc2c(=O)[nH]1 (stereo unspecified)
active: [1]; at 100.0 µM 74% | [4]; at 100.0 µM 77% | [5]; at 33.0 µM 92% | [5]; [17] 81% | [5]; at 50.0 µM 75.3% | [5]; at 100.0 µM 97% | [10]; at 100.0 µM 76%
inactive: [1]; at 1.2 µM -15% | [1]; at 3.7 µM -35% | [1]; at 11.0 µM -21% | [1]; at 33.0 µM 32% | [2]; at 1.2 µM 7% | [2]; at 3.7 µM -24% | [2]; at 11.0 µM -9% | [2]; at 33.0 µM -18% | [2]; at 100.0 µM 5% | [3]; at 1.2 µM -14% | [3]; at 3.7 µM -14% | [3]; at 11.0 µM -24% | [3]; at 33.0 µM 0% | [3]; at 100.0 µM 26% | [4]; at 1.2 µM 7% | [4]; at 3.7 µM -19% | [4]; [16] 3% | [4]; at 11.0 µM 9% | [4]; at 33.0 µM 23% | [4]; [17] 18% | [4]; at 50.0 µM 22.1% | [5]; at 1.2 µM -4% | [5]; at 3.7 µM 1% | [5]; [16] -3% | [5]; at 11.0 µM 8% | [6]; at 1.2 µM -20% | [6]; at 3.7 µM -19% | [6]; at 11.0 µM -31% | [6]; at 33.0 µM -5% | [6]; at 100.0 µM 55% | [7]; [16] 21% | [7]; [17] 18% | [7]; at 50.0 µM 25% | [8]; at 1.2 µM 10% | [8]; at 3.7 µM 7% | [8]; at 11.0 µM -5% | [8]; at 33.0 µM 2% | [8]; at 100.0 µM 6% | [9]; [16] 25% | [9]; [17] 25% | [9]; at 50.0 µM 8.85% | [10]; at 1.2 µM -7% | [10]; at 3.7 µM 6% | [10]; [16] 12% | [10]; at 11.0 µM -4% | [10]; at 33.0 µM 6% | [10]; [17] -24% | [10]; at 50.0 µM 30.9% | [11]; at 1.2 µM -24% | [11]; at 3.7 µM -23% | [11]; at 11.0 µM -22% | [11]; at 33.0 µM -26% | [11]; at 100.0 µM -17% | [12]; at 1.2 µM -5% | [12]; at 3.7 µM 2% | [12]; at 11.0 µM 0% | [12]; at 33.0 µM 11% | [12]; at 100.0 µM 39% | [13]; at 1.2 µM -3% | [13]; at 3.7 µM 9% | [13]; at 11.0 µM 6% | [13]; at 33.0 µM 6% | [13]; at 100.0 µM 51% | [14]; [16] 6% | [14]; [17] 2% | [14]; at 50.0 µM 59.4% | [15]; at 1.2 µM -11% | [15]; at 3.7 µM 1% | [15]; at 11.0 µM -12% | [15]; at 33.0 µM 5% | [15]; at 100.0 µM 63%

CCc1nc2ccc(NCCN(C)C)c3c(=O)c4ccccc4n1c23
active: [1]; at 33.0 µM 81% | [1]; at 100.0 µM 85% | [2]; at 100.0 µM 71% | [4]; at 11.0 µM 74% | [4]; at 33.0 µM 89% | [4]; [17] 86% | [4]; at 100.0 µM 91% | [14]; at 50.0 µM 83.8% | [15]; at 100.0 µM 80%
inactive: [1]; at 1.2 µM 12% | [1]; at 3.7 µM 39% | [1]; at 11.0 µM 60% | [2]; at 1.2 µM 14% | [2]; at 3.7 µM 26% | [2]; at 11.0 µM 39% | [2]; at 33.0 µM 57% | [3]; at 1.2 µM 37% | [3]; at 3.7 µM 38% | [3]; at 11.0 µM 29% | [3]; at 33.0 µM 23% | [3]; at 100.0 µM 40% | [4]; at 1.2 µM 46% | [4]; at 3.7 µM 49% | [4]; [16] 38% | [4]; at 50.0 µM 29.1% | [5]; at 1.2 µM 25% | [5]; at 3.7 µM 26% | [5]; [16] 4% | [5]; at 11.0 µM 11% | [5]; at 33.0 µM 24% | [5]; [17] 40% | [5]; at 50.0 µM 20.1% | [5]; at 100.0 µM 16% | [6]; at 1.2 µM 31% | [6]; at 3.7 µM 33% | [6]; at 11.0 µM 35% | [6]; at 33.0 µM 37% | [6]; at 100.0 µM 58% | [7]; [16] 3% | [7]; [17] 28% | [7]; at 50.0 µM 19.6% | [8]; at 1.2 µM 18% | [8]; at 3.7 µM 13% | [8]; at 11.0 µM 17% | [8]; at 33.0 µM 33% | [8]; at 100.0 µM 46% | [9]; [16] 14% | [9]; [17] 26% | [9]; at 50.0 µM 21.8% | [10]; at 1.2 µM 9% | [10]; at 3.7 µM 11% | [10]; [16] 4% | [10]; at 11.0 µM 5% | [10]; at 33.0 µM 3% | [10]; [17] 32% | [10]; at 50.0 µM -4.2% | [10]; at 100.0 µM 26% | [11]; at 1.2 µM -39% | [11]; at 3.7 µM -34% | [11]; at 11.0 µM -29% | [11]; at 33.0 µM -31% | [11]; at 100.0 µM 5% | [12]; at 1.2 µM 37% | [12]; at 3.7 µM 38% | [12]; at 11.0 µM 29% | [12]; at 33.0 µM 23% | [12]; at 100.0 µM 40% | [13]; at 1.2 µM 18% | [13]; at 3.7 µM 15% | [13]; at 11.0 µM 28% | [13]; at 33.0 µM 22% | [13]; at 100.0 µM 54% | [14]; [16] 14% | [14]; [17] 53% | [15]; at 1.2 µM 30% | [15]; at 3.7 µM 42% | [15]; at 11.0 µM 44% | [15]; at 33.0 µM 63%
